# Test results taken from PubChem BioAssay (EPA / NIEHS).
# Results filed as inconclusive are left out. Active and inactive are the calls of the source. The calls were made as follows, unless noted: active = hit-call score of the fitted dose curve at least 0.9, where 1 is the maximum; inactive = score below 0.9.
# Assays:
# [1] = CCTE_Harrill_HTTr_Viability_MCF7: CCTE's 6-hour Cell Viability Assessment for the High-Throughput Transcriptomics (HTTr) Platform, in MCF-7 cells cultured in DMEM + 10% fetal bovine serum, Harrill Lab (AID 2284010)
# In short: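 Eight-point concentration series, six-hour exposure. Propidium iodide exclusion imaged to assess membrane integrity as a cytotoxicity readout; bidirectional fitting was done with DMSO as negative control and activity baseline.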
# [2] = CCTE_Harrill_HTTr_Apoptosis_MCF7: CCTE's 6-hour Apoptosis Assessment for the High-Throughput Transcriptomics (HTTr) Platform, in MCF-7 cells cultured in DMEM + 10% fetal bovine serum, Harrill Lab (AID 2284011)
# In short: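 MCF-7 cells in DMEM + 10% fetal bovine serum were exposed to chemicals for 6 hours over an eight-point dilution series. Caspase-3/7 activation was imaged by high content imaging with CellEvent Caspase 3/7 Green; bidirectional fitting used DMSO as baseline.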
# [3] = CCTE_Harrill_HTTr_CellCount_MCF7: CCTE's Cell Proliferation Assessment for the High-Throughput Transcriptomics (HTTr) Platform, Harrill Lab (AID 2284012; active = hit-call score of the fitted dose curve at least 0.9, where 1 is the maximum;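 also: count of Hoechst-stained nuclei per well by high-content imaging in MCF-7 cells; cells exposed to compound for six hours; intended direction is loss of nuclei count meaning fewer cells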)
# In short: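 For this full-screen endpoint, MCF-7 cultures received eight compound dilutions for six hours. Well nuclei counts from Hoechst imaging were analyzed relative to DMSO.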
# [4] = CCTE_Shafer_MEA_acute_burst_duration_mean: CCTE's Neural Acute Assay for Mean Burst Duration, Shafer Lab (AID 2284014);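 also: hits are decreases in mean burst duration relative to DMSO controls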
# In short: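 Mean burst duration was compared between a 40 min baseline and a 40 min recording in the presence of compound (0.03-40 uM, 37 C), giving percent change per well. Cultures were rat cortical neurons at DIV 13 or 15; wells needed ≥10 active electrodes.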
# [5] = CCTE_Shafer_MEA_acute_per_burst_spike_number_mean: CCTE's Neural Acute Assay for Average Number of Spikes Per Burst, Shafer Lab (AID 2284015);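 also: hits are decreases in mean spikes per burst versus baseline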
# In short: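 Read-out: percent change in mean spikes per burst, each well's post-exposure 40-min recording versus its own 40-min baseline. Rat cortical cultures, DIV 13 or 15, compounds 0.03-40 uM; DMSO is negative control, loss-of-signal fitting.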
# [6] = CCTE_Shafer_MEA_acute_interburst_interval_mean: CCTE's Neural Acute Assay for Mean Interburst Interval, Shafer Lab (AID 2284016);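 also: percent change of mean interburst interval versus each well's own pre-dose baseline; curves fitted for decrease in interburst interval relative to DMSO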
# In short: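 Rat cortical cultures, DIV 13/15; 20 min equilibration, 40 min baseline, compound 0.03-40 uM, 40 min re-recording, 37 C. Spikes detected at 8x rms noise (300-5000 Hz band-pass). Endpoint: % change in interburst interval, fitted in loss direction vs DMSO.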
# [7] = CCTE_Shafer_MEA_acute_burst_percentage_mean: CCTE's Neural Acute Assay for Percentage of Spikes in a Burst, Shafer Lab (AID 2284017);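 as to AC50: curve fitted for loss of signal so potency reflects decreased burst percentage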
# In short: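 Rat cortical cultures, DIV 13/15, 37 C. Spikes detected at 8x rms noise (300-5000 Hz band-pass). Burst spikes/total spikes averaged across electrodes per well; % change post- vs pre-treatment (40 min each), loss-of-signal fit vs DMSO.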
# [8] = CCTE_Shafer_MEA_acute_burst_percentage_std: CCTE's Neural Acute Assay for Standard Deviation of Burst Percentage, Shafer Lab (AID 2284018);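 also: fitted in the negative direction so actives lower burst percentage SD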
# In short: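 Value is percent change from baseline in the across-electrode SD of spikes-in-bursts percentage, wells with >/= 10 active electrodes. Acute 40-min exposure to 0.03-40 uM on DIV 13 or 15 rat cortical cultures, recorded at 37 C after 40-min baseline.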
# [9] = CCTE_Shafer_MEA_acute_per_network_burst_spike_number_mean: CCTE's Neural Acute Assay for Average Number of Spikes in a Network Burst, Shafer Lab (AID 2284019);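 as to AC50: curve fitted for loss of signal so actives reduce spikes per network burst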
# In short: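 Percent change from baseline in mean spikes per network burst, spikes detected at 8x rms noise. Each compound at 0.03-40 uM in at least three wells of rat cortical cultures, recorded 40 min before and 40 min during exposure.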
# [10] = CCTE_Shafer_MEA_acute_per_network_burst_spike_number_std: CCTE's Neural Acute Assay for Standard Deviation of Number of Spikes in a Network Burst, Shafer Lab (AID 2284020);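 also: fitted for decrease in spike-number SD versus DMSO so actives lower it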
# In short: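 Endpoint: percent change from 40 min baseline in standard deviation of spikes per network burst, after 40 min compound exposure (0.03-40 uM, 37 C). Cortical rat neurons on MEA at DIV 13 or 15; spikes detected at 8x rms noise, 300-5000 Hz band-pass.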
smiles,measurement,setting,value
Oc1ccc2c(c1)OC[C@@H](N1CCC(O)(c3ccc(F)cc3)CC1)[C@H]2O,outcome,[1],inactive
same,outcome,[2],inactive
CC1(C)CC(N=C=O)CC(C)(CN=C=O)C1 (stereo not given),outcome,[1],inactive
same,outcome,[2],inactive
O=C(O)Cc1ccccc1Nc1c(Cl)cccc1Cl,outcome,[1],inactive
same,outcome,[2],inactive
same,outcome,[3],inactive
Cc1nc(-c2ccc3c(c2)CCN(CCC2CCC(NC(=O)/C=C/c4ccc(F)cc4)CC2)CC3)no1 (stereo not given),outcome,[1],inactive
same,outcome,[2],inactive
same,outcome,[3],inactive
C1CCC(SSC2CCCCC2)CC1,outcome,[1],inactive
same,outcome,[2],inactive
NC(=O)Cn1c(=O)cc(CCN2CCN(c3nccc4sccc34)CC2)c2ccc(F)cc21,outcome,[1],inactive
same,outcome,[2],inactive
C=CCOC(=O)c1ccccc1C(=O)OCC=C,outcome,[1],inactive
same,outcome,[2],inactive
same,outcome,[3],inactive
same,outcome,[4],inactive
same,outcome,[5],inactive
same,outcome,[6],inactive
same,AC50,[7],20 µM (active)
same,AC50,[8],20 µM (active)
same,outcome,[9],inactive
same,outcome,[10],inactive
CC(C)(C)c1cc(O)c(C(C)(C)C)cc1O,outcome,[1],inactive
same,outcome,[2],inactive
same,AC50,[4],29.4 µM (active)
same,outcome,[5],inactive
same,AC50,[6],31.4 µM (active)
same,outcome,[7],inactive
same,outcome,[8],inactive
same,AC50,[9],4.33 µM (active)
same,AC50,[10],30.7 µM (active)
O=C(O)CCCCC(=O)O,outcome,[1],inactive
same,outcome,[2],inactive
same,outcome,[4],inactive
same,outcome,[5],inactive
same,outcome,[6],inactive
same,outcome,[7],inactive
same,outcome,[8],inactive
same,outcome,[9],inactive
same,outcome,[10],inactive
CCOC(=O)C(C)(C)Oc1ccc(Cl)cc1,outcome,[1],inactive
same,outcome,[2],inactive
same,outcome,[4],inactive
same,outcome,[5],inactive
same,outcome,[6],inactive
same,outcome,[7],inactive
same,outcome,[8],inactive
same,outcome,[9],inactive
same,outcome,[10],inactive
COc1ccc(S(=O)(=O)N2C(=O)[C@@](c3ccccc3OC)(N3C[C@H](O)C[C@H]3C(=O)N(C)C)c3cc(Cl)ccc32)c(OC)c1,outcome,[1],inactive
same,outcome,[2],inactive
same,outcome,[4],inactive
same,outcome,[5],inactive
same,outcome,[6],inactive
same,outcome,[7],inactive
same,outcome,[8],inactive
same,outcome,[9],inactive
same,outcome,[10],inactive
COc1ccc2c(c1)c(CC(=O)O)c(C)n2C(=O)c1ccc(Cl)cc1,outcome,[1],inactive
same,outcome,[2],inactive
same,outcome,[3],inactive
same,outcome,[4],inactive
same,outcome,[5],inactive
same,outcome,[6],inactive
same,outcome,[7],inactive
same,outcome,[8],inactive
same,outcome,[9],inactive
same,outcome,[10],inactive
CN1CCCC1=O,outcome,[1],inactive
same,outcome,[2],inactive
same,outcome,[4],inactive
same,outcome,[5],inactive
same,outcome,[6],inactive
same,outcome,[7],inactive
same,outcome,[8],inactive
same,outcome,[9],inactive
same,outcome,[10],inactive
c1cc(-c2ccncc2)ccn1,outcome,[1],inactive
same,outcome,[2],inactive
same,outcome,[3],inactive
same,outcome,[4],inactive
same,outcome,[5],inactive
same,outcome,[6],inactive
same,outcome,[7],inactive
same,outcome,[8],inactive
same,outcome,[9],inactive
same,outcome,[10],inactive
FC(F)(F)C(F)(F)C(F)(F)C(F)(F)C(F)(F)C(F)(F)CCI,outcome,[1],inactive
same,outcome,[2],inactive
same,outcome,[4],inactive
same,outcome,[5],inactive
same,outcome,[6],inactive
same,outcome,[7],inactive
same,outcome,[8],inactive
same,outcome,[9],inactive
same,outcome,[10],inactive
NCC1(Cc2noc(=O)[nH]2)CCCCC1,outcome,[1],inactive
same,outcome,[2],inactive
same,outcome,[4],inactive
same,outcome,[5],inactive
same,outcome,[6],inactive
same,outcome,[7],inactive
same,outcome,[8],inactive
same,outcome,[9],inactive
same,outcome,[10],inactive
Cc1ccc2ncccc2c1,outcome,[1],inactive
same,outcome,[2],inactive
same,outcome,[4],inactive
same,outcome,[5],inactive
same,outcome,[6],inactive
same,outcome,[7],inactive
same,outcome,[8],inactive
same,outcome,[9],inactive
same,outcome,[10],inactive
CCCCCCCCCCO,outcome,[1],inactive
same,outcome,[2],inactive
same,outcome,[3],inactive
same,outcome,[4],inactive
same,outcome,[5],inactive
same,outcome,[6],inactive
same,AC50,[7],10.3 µM (active)
same,outcome,[8],inactive
same,outcome,[9],inactive
same,outcome,[10],inactive
NS(=O)(=O)c1cc2c(cc1Cl)NCNS2(=O)=O,outcome,[1],inactive
same,outcome,[2],inactive
same,outcome,[4],inactive
same,outcome,[5],inactive
same,outcome,[6],inactive
same,outcome,[7],inactive
same,outcome,[8],inactive
same,outcome,[9],inactive
same,outcome,[10],inactive
CCCCCCCCCCCCCCCCCC(=O)O,outcome,[1],inactive
same,outcome,[2],inactive
same,outcome,[4],inactive
same,outcome,[5],inactive
same,outcome,[6],inactive
same,outcome,[7],inactive
same,outcome,[8],inactive
same,outcome,[9],inactive
same,outcome,[10],inactive
Nc1ccc2c(c1)C(=O)c1ccccc1C2=O,outcome,[1],inactive
same,outcome,[2],inactive
same,outcome,[4],inactive
same,outcome,[5],inactive
same,outcome,[6],inactive
same,outcome,[7],inactive
same,outcome,[8],inactive
same,outcome,[9],inactive
same,outcome,[10],inactive
CCCc1cc(=O)[nH]c(=S)[nH]1,outcome,[1],inactive
same,outcome,[2],inactive
same,outcome,[4],inactive
same,outcome,[5],inactive
same,outcome,[6],inactive
same,outcome,[7],inactive
same,outcome,[8],inactive
same,outcome,[9],inactive
same,outcome,[10],inactive
Cc1ccc(C)c(O)c1C,outcome,[1],inactive
same,outcome,[2],inactive
same,outcome,[4],inactive
same,outcome,[5],inactive
same,outcome,[6],inactive
same,AC50,[7],32.4 µM (active)
same,AC50,[8],29.3 µM (active)
same,outcome,[9],inactive
same,outcome,[10],inactive
C[Si]1(C)O[Si](C)(C)O[Si](C)(C)O[Si](C)(C)O1,outcome,[1],inactive
same,outcome,[2],inactive
same,outcome,[4],inactive
same,outcome,[5],inactive
same,outcome,[6],inactive
same,outcome,[7],inactive
same,outcome,[8],inactive
same,outcome,[9],inactive
same,outcome,[10],inactive
Cc1ccc(C(C)C)c(O)c1,outcome,[1],inactive
same,outcome,[2],inactive
same,outcome,[4],inactive
same,outcome,[5],inactive
same,outcome,[6],inactive
same,AC50,[7],20 µM (active)
same,outcome,[8],inactive
same,outcome,[9],inactive
same,outcome,[10],inactive
C=CCc1ccc(O)c(OC)c1,outcome,[1],inactive
same,outcome,[2],inactive
same,outcome,[4],inactive
same,outcome,[5],inactive
same,outcome,[6],inactive
same,outcome,[7],inactive
same,outcome,[8],inactive
same,outcome,[9],inactive
same,outcome,[10],inactive
Nc1nc(N)c2nc(CNc3ccc(C(=O)N[C@@H](CCC(=O)O)C(=O)O)cc3)cnc2n1,outcome,[4],inactive
same,outcome,[5],inactive
same,outcome,[6],inactive
same,outcome,[7],inactive
same,outcome,[8],inactive
same,outcome,[9],inactive
same,outcome,[10],inactive
CNCc1cc(F)ccc1Oc1ccc(Cl)c(Cl)c1,outcome,[1],inactive
same,outcome,[2],inactive
same,AC50,[4],33.5 µM (active)
same,AC50,[5],31.5 µM (active)
same,outcome,[6],inactive
same,outcome,[7],inactive
same,outcome,[8],inactive
same,AC50,[9],32.6 µM (active)
same,AC50,[10],31.7 µM (active)
Nc1ccccc1N,outcome,[1],inactive
same,outcome,[2],inactive
same,outcome,[3],inactive
same,outcome,[4],inactive
same,outcome,[5],inactive
same,outcome,[6],inactive
same,outcome,[7],inactive
same,outcome,[8],inactive
same,outcome,[9],inactive
same,outcome,[10],inactive
CC(=O)Oc1ccccc1C(=O)O,outcome,[1],inactive
same,outcome,[2],inactive
same,outcome,[4],inactive
same,outcome,[5],inactive
same,outcome,[6],inactive
same,outcome,[7],inactive
same,outcome,[8],inactive
same,outcome,[9],inactive
same,outcome,[10],inactive
CN[C@H]1CC[C@@H](c2ccc(Cl)c(Cl)c2)c2ccc(S(N)(=O)=O)cc21,outcome,[1],inactive
same,outcome,[2],inactive
same,outcome,[4],inactive
same,AC50,[5],20 µM (active)
same,outcome,[6],inactive
same,AC50,[7],31.6 µM (active)
same,outcome,[8],inactive
same,outcome,[9],inactive
same,AC50,[10],20 µM (active)
Clc1cc(Cl)c(Cl)cc1Cl,outcome,[1],inactive
same,outcome,[2],inactive
same,outcome,[4],inactive
same,outcome,[5],inactive
same,outcome,[6],inactive
same,outcome,[7],inactive
same,outcome,[8],inactive
same,outcome,[9],inactive
same,outcome,[10],inactive
CC(=O)C(C)=CC1C(C)=CCCC1(C)C (stereo not given),outcome,[1],inactive
same,outcome,[2],inactive
same,outcome,[4],inactive
same,outcome,[5],inactive
same,outcome,[6],inactive
same,AC50,[7],20 µM (active)
same,outcome,[8],inactive
same,outcome,[9],inactive
same,outcome,[10],inactive
